About 4,000 (1%) of roughly 390,000 compounds were called active. Entries that show only a call come without a potency. Inconclusive results (about 4%) are left out. The call rests on the fitted dose curve; in most records, active means well fitted inhibition curve with a large enough effect; inconclusive means small, poorly fitted or top-dose-only effect; inactive means no such curve, though single readings can be large or run the other way. The sample as a whole holds a higher share of actives than the screen did.
target: Thioredoxin reductase 1, cytoplasmic (Rattus norvegicus) (UniProt O89049); experiment: qHTS Assay for Inhibitors of Mammalian Selenoprotein Thioredoxin Reductase 1 (TrxR1): qHTS; conditions: recombinant rTrxR1, NADPH fluorescence consumption, selenite substrate; series mostly up to 114 µM; further: nearly all actives have a fitted effect of over 65% in size
Method in brief: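 Rat TrxR1 (90 nM in the dispensed reagent) was pre-reduced with 400 uM NADPH for 5 min at room temperature, then incubated with compound for 15 min. After 400 uM selenite was added, NADPH fluorescence (Ex 340/Em 450 nm) was followed for 8 min.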
Potency means the concentration at half of the fitted maximal effect.

Chain of Thioredoxin reductase 1, cytoplasmic (Rattus norvegicus) (O89049 whole entry, looked up): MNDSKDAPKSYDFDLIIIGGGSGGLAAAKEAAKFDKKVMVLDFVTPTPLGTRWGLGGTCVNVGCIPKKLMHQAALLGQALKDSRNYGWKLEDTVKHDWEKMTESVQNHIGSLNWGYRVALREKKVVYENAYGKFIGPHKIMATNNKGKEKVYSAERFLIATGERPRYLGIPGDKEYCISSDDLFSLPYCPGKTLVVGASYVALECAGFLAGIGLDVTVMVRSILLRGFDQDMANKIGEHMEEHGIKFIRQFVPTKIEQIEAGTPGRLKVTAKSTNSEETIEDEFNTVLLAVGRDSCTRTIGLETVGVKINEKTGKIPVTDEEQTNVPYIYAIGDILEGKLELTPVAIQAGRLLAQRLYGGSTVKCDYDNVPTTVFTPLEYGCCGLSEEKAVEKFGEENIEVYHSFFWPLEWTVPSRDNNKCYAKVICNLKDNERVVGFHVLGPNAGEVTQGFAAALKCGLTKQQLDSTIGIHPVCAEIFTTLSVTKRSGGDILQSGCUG

Structure (SMILES) | Potency | activity change, negative = inhibition
CCN(CC)S(=O)(=O)c1nnc(NC(=O)COc2ccccc2Cl)s1 | inactive | 
Cc1ccccc1CN1CCC(CNC(=O)c2c(C)oc3ncnc(N4CCCCC4)c23)CC1 | inactive | 
C/C(=N/Nc1nc(-c2ccccc2)c(CC(=O)O)s1)c1ccccc1 | 5.62 µM (active) | 
CCCCOc1ccc(C(=O)NO)cc1 | inactive | 
COc1cc2[nH]c(=S)n(CCN3CCCCC3C)c(=O)c2cc1OC (stereo unspecified) | inactive | 
Cc1ccc2oc(C(=O)Nc3ccc(S(=O)(=O)N4CCCCCC4)cc3)cc(=O)c2c1 | inactive | 
CCOc1ccc(NC(=O)CN(Cc2ccccc2)S(=O)(=O)c2ccc(Cl)cc2)cc1 | inactive | 
O=C1c2ccccc2C(=O)N1CCOc1ccc(F)cc1 | inactive | 
CC(=O)OCC(NC(=O)C(Cc1ccccc1)NC(=O)OC(C)(C)C)C1OC(n2ccc(=O)[nH]c2=O)C(OC(C)=O)C1OC(C)=O (stereo unspecified) | inactive | 
Oc1ccc(Cn2cc[nH]c2=S)cc1 | inactive | 
CC(C)(C)c1ccc(C(CC(=O)O)NS(=O)(=O)Cc2ccccc2)cc1 (stereo unspecified) | inactive | 
Cc1cccc(Cn2c(=O)n(CCC(=O)NCCc3ccc(Cl)cc3)c(=O)c3sccc32)c1 | inactive | 
CC(C)Cn1c(=O)c2ccccc2n2c(-c3cccc(Cl)c3)nnc12 | inactive | 
COc1cccc(NC(=O)COC(=O)/C=C/c2ccco2)c1 | 39.8 µM (active) | 
CC(C)(C)c1ccc(C(=O)C[N+]2(C)CCCc3ccccc32)cc1 (stereo unspecified) | inactive | 
COc1cccc(C(=O)Nc2ccc3oc(-c4ccc5ccccc5c4)nc3c2)c1 | inactive | 
N#C/C=C(/c1ccc(F)cc1)N1CCOCC1 | inactive | 
Cc1cccc(C(CC(=O)NCC2(c3ccccc3)CCCC2)c2ccccc2)c1O (stereo unspecified) | inactive | 
COc1ccc(N2C(=O)CC(Sc3n[nH]c(-c4ccc(C)cc4)n3)C2=O)cc1 (stereo unspecified) | 5.01 µM (active) | 
COc1ccc(OC)c(CNC(=O)c2c3c(nc4ccccc24)C(=O)N(C2CCCCC2)C3)c1 | inactive | 
NS(=O)(=O)c1cccc(NC(=O)COC(=O)/C=C/c2ccco2)c1 | inactive | 
COC(=O)c1nc(NC(=O)c2ccccc2)n[nH]1 | 56.2 µM (active) | 
Cc1cc(C)c2c(NC(=O)C3CC3)nn(C)c2n1 | inactive | 
COc1cc2[nH]c(C)c(CCN3CCN(c4ccccc4)CC3)c2cc1OC | inactive | 
CCc1ccc(S(=O)(=O)c2nnn3c2nc(N2CCN(CC)CC2)c2sccc23)cc1 | inactive | 
COc1ccc(NC(=O)C(c2ccccc2)N2Cc3ccccc3C2=O)cc1 (stereo unspecified) | inactive | 

Structure (SMILES) | Potency | activity change, negative = inhibition
O=C(CSc1nnc(-c2cccnc2)n1CCc1ccccc1)NCc1ccccc1 | inactive | 
O=C1/C(=C\c2cccnc2)CN(Cc2ccccc2)C/C1=C\c1cccnc1 | 50.1 µM (active) | 
CC(C)(C)C1CCC(NC(=O)c2cnn3c2NC(=C2CC2)C=C3C(F)F)CC1 (stereo unspecified) | inactive | 
Cc1csc(NCC(=O)c2c[nH]c3ccccc23)n1 | inactive | 
C=C1CCN(C(CC(C)C)C(=O)N2CCOCC2)S(=O)(=O)c2ccccc21 (stereo unspecified) | inactive | 
O=C(C1CCC(Cn2c(=O)c3sccc3n(Cc3ccccc3F)c2=O)CC1)N1CCCCC1 (stereo unspecified) | inactive | 
Fc1ccc(CSc2nc(NCc3ccccc3)c3ccccc3n2)cc1 | inactive | 
COc1ccc(N2C(=O)CC(N3CCC(C(N)=O)CC3)C2=O)cc1 (stereo unspecified) | 50.1 µM (active) | 
CCCN(CCC)c1c([N+](=O)[O-])c(=O)oc2ccccc12 | inactive | 
CC1(C)C/C(=N/Nc2ccc([N+](=O)[O-])cc2[N+](=O)[O-])C(C)(C)O1 | inactive | 
CC(C)(C)c1ccc(C(=O)C[n+]2cccc3cc(Cl)ccc32)cc1 | inactive | 
OCC(O)C(O)C(O)C(O)C=Nc1ccc(/C=C/c2ccnc3ccccc23)cc1 (stereo unspecified) | inactive | 
Cc1cccc(-c2nnc(SCC(=O)N3CCCc4ccccc43)o2)c1 | inactive | 
COc1cc(-c2cc3n(C)c(C)c(CCC(=O)Nc4ccc(F)cc4)c(=O)n3n2)cc(OC)c1OC | inactive | 
O=C(Nc1ccccc1)c1ccccc1OCc1ccccc1 | inactive | 
O=C(NCc1ccc(F)cc1)c1ccc(Cn2c(SCc3ccc(F)cc3)nc3cccnc32)cc1 | inactive | 
COc1ccc(Cl)cc1NC(=O)CSc1nc(-c2cccs2)cc(C(F)(F)F)n1 | inactive | 
COCCNC(=O)CSc1nc(-c2ccccc2)[nH]c1-c1ccc(C)cc1 | inactive | 
Cc1ccc(C)c(OCC(=O)Nc2sc3c(c2C#N)CCCC3)c1C | inactive | 
COc1cccc(CNC(=O)Cc2csc3nc(-c4ccccc4)cn23)c1 | inactive | 
COC(=O)C1=C(C)N(c2ccc(C)cc2)/C(=C/c2ccc(O)cc2)C1=O | inactive | 
ClC/C=C/C[n+]1ccccc1Cl | inactive | 
CCCCC(O)(CCCC)C(=O)NN(C(=O)CCl)c1ccccc1 | 10 µM (active) | 
Cc1ccc(Cl)cc1N(C)C(=O)C1CCCN(c2ncnc3onc(-c4ccc(F)cc4)c23)C1 (stereo unspecified) | inactive | 
CC(C)CCN(C(=O)Nc1ccc(Cl)c(Cl)c1)C(C)c1cccs1 (stereo unspecified) | inactive | 
Cc1ccc(-c2nn(-c3ccccc3)cc2CN(Cc2ccccc2)C(=O)CCC(=O)O)o1 | 39.8 µM (active) | 

Structure (SMILES) | Potency | activity change, negative = inhibition
CCCC(NC(=O)c1ccco1)c1nc2ccccc2[nH]1 (stereo unspecified) | inactive | 
C=CCn1c(=S)[nH]c2scc(-c3ccco3)c2c1=O | 39.8 µM (active) | 
COc1ccc(CNC(=O)CC2Oc3ccc(C)cc3NC2=O)cc1 (stereo unspecified) | inactive | 
COc1ccc(CC(=O)NCc2nnc(SCC(=O)Nc3nccs3)n2C)cc1 | inactive | 
CCc1nn(CC(=O)Nc2cc(C)cc(C)c2)c(=O)c2cc3sccc3n12 | inactive | 
Cc1ccccc1CN1C[C@@H]2C[C@@H](c3cn(C)nc3-c3ccccc3)N3CCC[C@@]23C1=O | 44.7 µM (active) | 
CCc1ccc(NC(=O)CCCc2nnc3n(CCCOC)c(=O)c4sccc4n23)cc1 | inactive | 
COc1cc(OC)c(/C=C/c2ccnc3ccccc23)c(OC)c1 | inactive | 
CNC(=O)c1ccc(-c2nc(CN3CCc4ccccc43)c(C)o2)cc1 | inactive | 
Cc1cccc(-n2ncc(C(=O)N3CCC(C)CC3)c2C2CCN(C(=O)OC(C)(C)C)CC2)c1 | inactive | 
CCOc1cccc(CC(=O)N2CCc3c([nH]c4ccccc34)C2c2ccc(F)cc2)c1OCC (stereo unspecified) | inactive | 
COc1ccc(-c2nc(S(=O)(=O)c3ccccc3)c(N3CCCCC3)o2)cc1 | inactive | 
CCOc1ccc(C(C)=O)cc1COC(=O)CNC(=O)c1cccs1 | 22.4 µM (active) | 
Cc1cccc2sc(N(CCCN(C)C)C(=O)CCS(=O)(=O)c3ccccc3)nc12 | 15.8 µM (active) | 
Cc1ccc2ncc(C(=O)Nc3ccc(OC(F)(F)F)cc3)c(=O)n2c1 | inactive | 
Cc1ccc(Cl)cc1NC(=O)CSc1nccn1C | inactive | 
CCc1ccc(N(CC)C(=O)CCn2cnc3onc(-c4ccc(F)cc4)c3c2=O)cc1 | inactive | 
COc1ccc(N2CCN(C(=O)C3CCCN(C(=O)c4cc5sccc5n4C)C3)CC2)cc1 (stereo unspecified) | inactive | 
O=C(c1cnn2c1NC(=C1CC1)C=C2C(F)F)N1CCc2ccccc2C1 | inactive | 
CC(C)Oc1ccc(/C=C(\NC(=O)/C=C/c2ccco2)C(=O)NCCc2nc3ccccc3[nH]2)cc1 | 17.8 µM (active) | 
Cc1ccc(C(=O)COC(=O)C(Cc2c[nH]c3ccccc23)NC(=O)c2ccc(Br)cc2)cc1 (stereo unspecified) | inactive | 
c1ccc(C2c3[nH]c4ccccc4c3CCN2Cc2cccn2-c2cccnc2)nc1 (stereo unspecified) | 50.1 µM (active) | 
CCOc1n[nH]c(-c2ccccc2)n1 | inactive | 
Cc1ccc(C)c2sc(NC(=O)c3ccc(S(=O)(=O)N4CCCC4)cc3)nc12 |  | 29.7% [at 57.1 µM] (inactive)
CCOC(=O)c1c(NC(=O)CCl)sc(C(=O)N(CC)CC)c1C | 31.6 µM (active) | 
CN(C(=N)N)c1ccc(/C=C2\C=Cc3ccccc32)cc1 | inactive | 

Structure (SMILES) | Potency | activity change, negative = inhibition
CC(/C=C/c1ccco1)=N/NC(=O)C1COc2ccccc2O1 (stereo unspecified) | 56.2 µM (active) | 
NNc1cccc(C=Cc2ccccc2)cc1=O | 17.8 µM (active) | 
CC(C)CNC(=S)NNC(=O)c1nn(C)cc1Cl | inactive | 
CN(Cc1ccccc1)c1ccc(/C=C/c2ccnc3ccccc23)cc1 | inactive | 
COCOc1cc(O)c(C(=O)/C=C/c2ccc(OCOC)c(OCOC)c2)c(OCOC)c1 | inactive | 
Cc1ccccc1-c1nc(CS(=O)(=O)CC(=O)Nc2cc(Cl)cc(Cl)c2)c(C)o1 | inactive | 
C/C=C(\C)C(=O)N1CC2(CC(c3cccc(NC(=O)CCCCC)c3)=NO2)C[C@@H]1C(N)=O (stereo partly specified) | inactive | 
COc1cn(CC(=O)Nc2cccc(C)c2C)c(CN2CCCCC2)cc1=O | inactive | 
O=C(Nc1ccccc1)/C(=C\c1ccco1)NC(=O)c1ccco1 | 50.1 µM (active) | 
Cc1ccc(C)c(NC(=O)C2Cc3ccccc3CN2C(=O)OCc2ccccc2)c1 (stereo unspecified) | inactive | 
CCN(c1ccc(Cl)cc1)S(=O)(=O)c1nnc(NC(=O)c2ccco2)s1 | inactive | 
COc1cc2[nH]c(=S)n(Cc3ccc(C)o3)c(=O)c2cc1OC | 8.91 µM (active) | 
CCc1ccccc1NC(=O)CSc1nc(C)c(C(=O)Nc2ccccc2)c(-c2ccc(Cl)cc2)c1C#N | inactive | 
Cc1cc(NC(=O)CSc2nc(=O)cc(N)n2-c2ccc(F)cc2)no1 | inactive | 
NC1CCN(O)C1=O (stereo unspecified) | inactive | 
COc1cccc(C2CC(c3ccccc3)=NN2S(=O)(=O)c2ccccc2)c1OC (stereo unspecified) | inactive | 
Cc1nnc(N2CCCC(C(=O)NCCN(C)C)C2)c2nn(-c3ccccc3)c(C)c12 (stereo unspecified) | inactive | 
COc1ccc(-c2nc3ccc(C(=O)NCc4ccc(C)cc4)cc3nc2-c2ccc(OC)cc2)cc1 | inactive | 
CC(=O)c1ccc[n+](C(C)CCC(C)[n+]2cccc(C(C)=O)c2)c1 (stereo unspecified) | inactive | 
O=C(COc1ccccc1Cl)Nc1ccc2nc(SCC(=O)N3CCCC3)sc2c1 | inactive | 
C=CCN1C(=O)C(O)(CC(=O)c2ccc(Cl)cc2)c2ccccc21 (stereo unspecified) | 35.5 µM (active) | 
CN(C)c1ccc(/C=C/c2sc3ccccc3[n+]2CCCCBr)cc1 | inactive | 
O=C1C=CC(=O)N1c1ccc(N2CCCCC2)cc1 | 0.708 µM (active) | 

Source: PubChem BioAssay AID588453 (National Center for Advancing Translational Sciences (NCATS), 2011)
